Experiment in all cases: NCI-60 one-dose screen, 48 h (100 = growth as untreated, 0 = no growth, -100 = all killed)
One assay has as its system SR leukemia. To be noted: 10 µM.
The subject of a further assay is RPMI-8226 leukemia. As to conditions: 10 µM.
In another assay the test system is OVCAR-8 ovarian. To be noted: 10 µM.
The next assay has as its system OVCAR-5 ovarian. To be noted: 10 µM.
The next assay has as its system OVCAR-4 ovarian. As to conditions: 10 µM.
Another assay relates to SK-OV-3 ovarian. To be noted: 10 µM.
The test system of a further assay is IGROV1 ovarian. To be noted: 10 µM.
A further assay has as its system OVCAR-3 ovarian. As to conditions: 10 µM.
The next assay relates to HS 578T breast. As to conditions: 10 µM.
The next assay relates to NCI/ADR-RES ovarian. As to conditions: 10 µM.
For a further assay, the system named is T-47D breast. To be noted: 10 µM.
A further assay has as its system BT-549 breast. To be noted: 10 µM.
Another assay concerns MDA-MB-435 melanoma. To be noted: 10 µM.
The next assay relates to SW-620 colon. To be noted: 10 µM.
A further assay relates to MCF7 breast. To be noted: 10 µM unless noted.
The next assay concerns HCT-116 colon. As to conditions: 10 µM.
Another assay relates to HCC-2998 colon. As to conditions: 10 µM.
The test system of a further assay is KM12 colon. As to conditions: 10 µM.

Structures are written as SMILES. About 83,000 compounds went through this panel and 20% of them were active in at least one assay; those are over-represented in the sample as a whole.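 Negative percent growth values reflect cell death: -40 means 40% of the cells present at the start died, and -100 means all died.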 Values without a mark were called inactive. Calls of active or inactive are those of the source. The calls were made as follows: active = growth percent below 10; inactive = the rest.

As to `CCOC(=O)c1ccc(NC(=S)P(=O)(c2ccccc2)c2ccccc2)cc1`, the growth with SR leukemia is 69.3%; with RPMI-8226 leukemia, 64.4%; in the assay on OVCAR-8 ovarian it was 107%; in the assay with OVCAR-5 ovarian, 105%; in the assay on OVCAR-4 ovarian it was 99.6%; with SK-OV-3 ovarian, 107%. The growth in the assay with IGROV1 ovarian is 110%; in the assay on OVCAR-3 ovarian it was 92.2%; in the assay with HS 578T breast it was 96.4%; in the assay on NCI/ADR-RES ovarian, 101%; in the assay with T-47D breast it was 109%; with BT-549 breast, 101%. For the same compound, the growth in the assay with MDA-MB-435 melanoma was 91.1%; in the assay on SW-620 colon it was 102%; in the assay with MCF7 breast, 100%; with HCT-116 colon, 91.7%; in the assay with HCC-2998 colon, 108%.

Take `Cc1cccc([N+](=O)[O-])c1Cl`: the growth in the assay with SR leukemia was 117%; in the assay with RPMI-8226 leukemia it was 103%; in the assay on OVCAR-8 ovarian, 99.6%; with OVCAR-5 ovarian, 96.4%; in the assay on OVCAR-4 ovarian, 109%; in the assay with SK-OV-3 ovarian it was 107%. Besides, the growth with IGROV1 ovarian is 112%; with OVCAR-3 ovarian, 106%; in the assay on HS 578T breast, 98.1%; in the assay on NCI/ADR-RES ovarian it was 92.8%; with T-47D breast, 103%; in the assay on BT-549 breast, 100%. Further, the growth with MDA-MB-435 melanoma was 91.4%; in the assay with SW-620 colon it was 100%; in the assay on MCF7 breast, 105%; in the assay on HCT-116 colon, 108%; with HCC-2998 colon, 86.1%; in the assay with KM12 colon, 104%.

For `NC(=S)N/N=C/c1ccc(N)cc1`, the growth was 98.6% in the assay with SR leukemia; 98.8% in the assay on RPMI-8226 leukemia; 102% in the assay on OVCAR-8 ovarian; 108% in the assay with OVCAR-5 ovarian; 108% in the assay with OVCAR-4 ovarian; 100% in the assay on SK-OV-3 ovarian. Besides, the growth is 103% in the assay on IGROV1 ovarian; 103% with OVCAR-3 ovarian; 106% with HS 578T breast; 102% in the assay with NCI/ADR-RES ovarian; 93.9% in the assay on T-47D breast; 96.3% in the assay with BT-549 breast. The growth is 105% in the assay on MDA-MB-435 melanoma; 104% with SW-620 colon; 94.8% with MCF7 breast; 94.1% in the assay with HCT-116 colon; 104% in the assay with HCC-2998 colon; 103% with KM12 colon.

On to `CC(C)CCCC(=O)O`, for which the growth is 89.4% with SR leukemia; 105% with RPMI-8226 leukemia; 114% in the assay on OVCAR-8 ovarian; 100% in the assay with OVCAR-5 ovarian; 96.8% with OVCAR-4 ovarian; 108% in the assay on SK-OV-3 ovarian. Further, the growth with IGROV1 ovarian is 104%; with OVCAR-3 ovarian, 114%; with HS 578T breast, 103%; with NCI/ADR-RES ovarian it was 109%; in the assay with T-47D breast, 104%; in the assay on BT-549 breast it was 108%. In addition, the growth with MDA-MB-435 melanoma was 105%; in the assay with SW-620 colon, 100%; in the assay on MCF7 breast, 96%; in the assay with HCT-116 colon it was 107%; in the assay on HCC-2998 colon, 103%.

On to `CCN(CC)CCCC(C)Nc1ccnc(/C=C/c2ccc(Cl)cc2)c1` (stereo unspecified), for which the growth in the assay on SR leukemia was -19% (active); with RPMI-8226 leukemia, -26.3% (active); with OVCAR-8 ovarian, 14.8%; in the assay with OVCAR-5 ovarian, 47.1%; in the assay with OVCAR-4 ovarian, 15.4%; in the assay on SK-OV-3 ovarian, 72.8%. Moreover, the growth was 41.2% with IGROV1 ovarian; 26.5% with OVCAR-3 ovarian; 47.1% in the assay with HS 578T breast; 56.1% in the assay with NCI/ADR-RES ovarian; -4.4% (active) in the assay on T-47D breast; 29.1% in the assay with BT-549 breast. Moreover, the growth in the assay with MDA-MB-435 melanoma is -53.4% (active); in the assay with SW-620 colon it was -53.2% (active); in the assay on MCF7 breast, -26.6% (active); in the assay with HCT-116 colon it was -10.5% (active); in the assay on HCC-2998 colon it was -23.6% (active); in the assay with KM12 colon it was 25.3%.

Take `CCCCC(O)c1ccccc1` (stereo unspecified): the growth is 98% in the assay with SR leukemia; 108% in the assay on RPMI-8226 leukemia; 93.8% in the assay with OVCAR-8 ovarian; 115% with OVCAR-5 ovarian; 100% in the assay with OVCAR-4 ovarian; 95.4% in the assay on SK-OV-3 ovarian. Further, the growth is 110% with IGROV1 ovarian; 109% with OVCAR-3 ovarian; 116% with HS 578T breast; 99.3% with NCI/ADR-RES ovarian; 87.2% with T-47D breast; 110% in the assay with BT-549 breast. The growth is 108% in the assay on MDA-MB-435 melanoma; 108% in the assay on SW-620 colon; 103% in the assay on MCF7 breast; 108% in the assay on HCT-116 colon; 104% in the assay with HCC-2998 colon; 106% with KM12 colon.

For the compound `CCOC(=O)CCCC(=O)OCC`, the growth was 102% in the assay on SR leukemia; 113% in the assay with RPMI-8226 leukemia; 103% in the assay on OVCAR-8 ovarian; 101% in the assay on OVCAR-5 ovarian; 101% in the assay on OVCAR-4 ovarian; 96.7% in the assay with SK-OV-3 ovarian. For the same compound, the growth was 102% in the assay with IGROV1 ovarian; 102% with OVCAR-3 ovarian; 96.2% in the assay on HS 578T breast; 106% in the assay with NCI/ADR-RES ovarian; 96.4% with T-47D breast; 104% in the assay with BT-549 breast. Further, the growth with MDA-MB-435 melanoma is 106%; in the assay with SW-620 colon it was 102%; in the assay with MCF7 breast it was 97.9%; in the assay on HCT-116 colon, 97.9%; with HCC-2998 colon, 105%; in the assay on KM12 colon, 99.6%.

Consider `Cc1ccc(O)c(C(=O)c2ccccc2)c1`, for which the growth is 113% in the assay on SR leukemia; 113% in the assay on RPMI-8226 leukemia; 111% in the assay with OVCAR-8 ovarian; 96.3% in the assay on OVCAR-5 ovarian; 110% in the assay with OVCAR-4 ovarian; 119% with SK-OV-3 ovarian. In addition, the growth is 113% in the assay on IGROV1 ovarian; 104% with OVCAR-3 ovarian; 108% in the assay on HS 578T breast; 105% with NCI/ADR-RES ovarian; 109% with T-47D breast; 99.1% in the assay on BT-549 breast. The growth with MDA-MB-435 melanoma was 110%; in the assay on SW-620 colon, 100%; in the assay with MCF7 breast, 105%; in the assay on HCT-116 colon, 102%.

As for `CC1CCCC(CC(N)=O)CC1` (stereo unspecified), the growth is 94.7% in the assay on SR leukemia; 88.8% with RPMI-8226 leukemia; 89% in the assay on OVCAR-8 ovarian; 104% in the assay with OVCAR-5 ovarian; 108% in the assay on OVCAR-4 ovarian; 107% in the assay on SK-OV-3 ovarian. Moreover, the growth in the assay on IGROV1 ovarian was 114%; in the assay on OVCAR-3 ovarian, 102%; in the assay with HS 578T breast it was 107%; in the assay with NCI/ADR-RES ovarian it was 105%; in the assay with T-47D breast it was 101%; in the assay on BT-549 breast, 116%. The growth in the assay with MDA-MB-435 melanoma was 104%; in the assay on SW-620 colon, 105%; in the assay with MCF7 breast, 103%; in the assay with HCT-116 colon, 98.4%; in the assay on HCC-2998 colon, 102%; with KM12 colon, 107%.

In the case of `CCN(CC)C(=O)/C=C(/C)c1ccccc1`, the growth in the assay with SR leukemia was 107%; in the assay on RPMI-8226 leukemia, 109%; in the assay with OVCAR-8 ovarian it was 105%; with OVCAR-5 ovarian, 113%; in the assay on OVCAR-4 ovarian, 92.7%; in the assay on SK-OV-3 ovarian, 107%. Moreover, the growth with IGROV1 ovarian is 117%; with OVCAR-3 ovarian it was 111%; in the assay on HS 578T breast it was 101%; in the assay on NCI/ADR-RES ovarian, 102%; in the assay with T-47D breast, 102%; in the assay with BT-549 breast, 94.5%. In addition, the growth in the assay on MDA-MB-435 melanoma was 108%; with SW-620 colon, 102%; in the assay on MCF7 breast, 102%; with HCT-116 colon, 106%; with HCC-2998 colon, 88.6%; in the assay on KM12 colon, 111%.

Source of the values: PubChem BioAssay (NCI).
